Screening data from PubChem.
An excerpt weighted towards active compounds, which were near 1.2% of everything screened.
RGS4-Gao reg: modulators of RGS4 binding to Galphao, primary screen, biochemical, multiplexed bead flow cytometry. Guanine nucleotide-binding protein G(o) subunit alpha (Homo sapiens), P09471. actives lie on both sides. binding response (% of control), % at 10 µM. 220,000 compounds, 0.33% hits; in the data active = binding response below about 49% or above about 150%; inactive = in between;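 also: fluorescent Galphao activated with aluminum fluoride binding bead-coupled RGS4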
Target sequence (P09471 whole entry, looked up): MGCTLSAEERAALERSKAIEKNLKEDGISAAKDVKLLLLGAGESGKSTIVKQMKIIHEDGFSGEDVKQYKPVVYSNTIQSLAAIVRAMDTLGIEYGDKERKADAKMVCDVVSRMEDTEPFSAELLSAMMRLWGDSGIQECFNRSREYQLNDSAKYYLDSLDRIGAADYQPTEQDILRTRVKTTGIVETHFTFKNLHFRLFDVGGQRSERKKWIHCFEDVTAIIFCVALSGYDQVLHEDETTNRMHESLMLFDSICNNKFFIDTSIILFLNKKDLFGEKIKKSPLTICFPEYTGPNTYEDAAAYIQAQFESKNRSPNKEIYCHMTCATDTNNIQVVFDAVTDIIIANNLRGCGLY
RGS8-Gao reg: RGS8-Galphao binding modulators, primary screen, biochemical, multiplexed bead flow cytometry | Guanine nucleotide-binding protein G(o) subunit alpha (Homo sapiens), P09471 | actives lie on both sides | response (percent of control binding), % at 10 µM | 220,000 compounds, 0.34% hits | AID 1423, 2008; in the data active = response below about 60% or above about 140%; inactive = in between;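 also: Galphao activated as the GDP aluminium fluoride complex binding bead-coupled RGS8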
Avidin fluor: green autofluorescence of compounds with avidin beads – biophysical, 488/530 nm, flow cytometry, artefact control, profiling panel | compound fluorescence 488/530 nm; hits give high values | fluorescence (KMESF) at 10 µM | 220,000 compounds, 0.38% hits | AID 1775, 2009; in the data active = fluorescence above about 47
RGS16-Gao: modulators of RGS16 binding to Galphao, primary screen, biochemical, human proteins, multiplexed bead flow cytometry; Regulator of G-protein signaling 16 (Homo sapiens) + Guanine nucleotide-binding protein …; bead-based flow cytometry RGS16-Galphao binding, fluorescence; actives lie on both sides; binding response (% of control), % at 10 µM; 220,000 compounds, 0.38% hits;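 also: Galphao activated by GDP with aluminum fluoride before binding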
RGS7-Gao reg: RGS7-Galphao binding modulators, primary screen, biochemical, multiplexed bead flow cytometry. binding response (% of control), % at 10 µM. 220,000 compounds, 0.35% hits. actives lie on both sides; in the data active = binding response below about 49% or above about 150%; inconclusive = no clear call, values can overlap the other calls; inactive = in between;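 also: fluorescent Galphao held in activated GDP-AlF4 state binding bead-coupled RGS7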
GSH fluor: compound fluorescence on glutathione beads, profiling panel, artefact control, biophysical, 488/530 nm, flow cytometry; 190,000 compounds, 0.25% hits; GSH beads flow cytometry, compound fluorescence 488/530 nm; hits give high values; fluorescence (KMESF) at 10 µM; in the data active = fluorescence above about 89;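 also: glutathione beads carrying GST-tagged Bcl family fusion proteins plus one bare bead set; values are compound well signal with DMSO vehicle wells as background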
RGS-Gao: modulators of RGS–Galpha-o binding, primary screen, biochemical, multiplexed beads, flow cytometry, RGS4/7/8/16/19 | shares compounds with RGS16-Gao | multiplexed bead flow cytometry | RGS4–Galpha-o binding response, % at 10 µM | 1,600 compounds, 99% hits | AID 1504, 2009;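 also: fluorescently labeled Galpha-o bound to GDP with aluminium fluoride binding biotinylated RGS beads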
Target sequence (P09471 whole entry, looked up): as above
Target sequence (P49798 whole entry, looked up): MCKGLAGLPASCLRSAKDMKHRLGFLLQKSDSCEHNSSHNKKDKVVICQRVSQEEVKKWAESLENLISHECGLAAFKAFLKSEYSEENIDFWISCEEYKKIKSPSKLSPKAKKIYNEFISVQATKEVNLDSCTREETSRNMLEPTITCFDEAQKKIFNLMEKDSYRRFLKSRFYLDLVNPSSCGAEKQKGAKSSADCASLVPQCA
Avidin counter: disruption of biotin probe capture by avidin, counter-screen for RGS protein interaction modulators, biochemical, flow cytometry, bead-based | shares compounds with RGS16-Gao | streptavidin beads, fluorescein-biotin binding | inhibition, % at 10 µM | 1,700 tested, under 10 active | AID 1783, 2009;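 active = inhibition above 50%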;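 also: median green fluorescence of gated singlet beads compared with DMSO control wells; 0% = DMSO wells and 100% = complete loss of bead fluorescence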
RGS8-Gao single: RGS8-Galphao binding modulators, confirmation, biochemical, multiplexed bead flow cytometry, single concentration; 1,700 compounds, 3% hits; binding response (% of control), % at 10 µM; bead-based flow cytometry RGS8-Galphao binding, fluorescence; actives lie on both sides; shares compounds with RGS16-Gao; in the data active = binding response below about 72% or above about 130%; inactive = in between;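 also: Galphao activated as GDP AlF4 complex before binding bead RGS8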
RGS7-Gao single: RGS7-Galphao binding modulators, confirmation, biochemical, multiplexed bead flow cytometry, single concentration | shares compounds with RGS16-Gao | bead-based flow cytometry RGS7-Galphao binding; actives lie on both sides | response (percent of control binding), % at 10 µM | 1,700 compounds, 7.8% hits | AID 1837, 2009; in the data active = response below about 75% or above about 130%; inactive = in between;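 also: fluorescent Galphao activated with GDP and aluminum fluoride binding bead-coupled RGS7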
RGS16-Gao single: modulators of RGS16-Galphao protein binding, confirmation, biochemical, single concentration, multiplexed bead flow cytometry; shares compounds with RGS16-Gao; bead-based flow cytometry; actives lie on both sides; response (% of control binding), % at 10 µM; 1,700 compounds, 4% hits; in the data active = response below about 74% or above about 130%; inactive = in between;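 also: Galphao activated as the GDP aluminium fluoride complex binding bead-coupled RGS16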
RGS4-Gao single: modulators of RGS4-Galphao protein binding, confirmation, biochemical, single concentration, multiplexed bead flow cytometry; shares compounds with RGS16-Gao; actives lie on both sides; binding response (% of control), % at 10 µM; 1,700 compounds, 4% hits; in the data active = binding response below about 74% or above about 130%; inactive = in between
RGS19-Gao conf: regulators of RGS19-Galphao binding, confirmation, biochemical, single point, multiplexed bead flow cytometry | bead-based flow cytometry RGS19-Galphao binding; actives lie on both sides | 1,700 compounds, 5% hits | AID 1841, 2009 | response (percent of control binding), % at 10 µM | shares compounds with RGS16-Gao; in the data active = response below about 50% or above about 160%; inactive = in between;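 also: 100% = no compound control and 0% = blank background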
An asterisk follows results filed as active; i = inactive; u = inconclusive; x = no result given; [ ] = another dose, or the depositor's remark. Unless noted, no rule for the calls is given here.

SMILES | RGS4-Gao reg | RGS8-Gao reg | Avidin fluor | RGS16-Gao | RGS7-Gao reg | GSH fluor | Avidin counter | RGS8-Gao single | RGS7-Gao single | RGS16-Gao single | RGS4-Gao single | RGS19-Gao conf | others
CCN(CC)C(=S)SC1CCCCN(C(=O)c2ccccc2)C1=O (configuration not stated) | 101 | 104 | 7 | 103 | u | x | x | x | x | x | x | x
CC(C)CCn1c2ccccc2c2cc(CC(N)=O)ccc21 | 100 | 100 | 8 | 99 | u | x | x | x | x | x | x | x
COc1ccc(-n2c(N)c(C(=O)Nc3c(C)n(C)n(-c4ccccc4)c3=O)c3nc4ccccc4nc32)cc1 | 315*[activator] | 141*[activator] | 116* | 288*[activator] | u | x | 0 | 102 | 105 | 101 | 102 | 100
Cc1cccc(NC(=O)CCCn2c(=S)[nH]c3ccccc3c2=O)c1 | 101 | 100 | 9 | 104 | 106 | 20 | x | x | x | x | x | x
CCC(Oc1cc(Cl)ccc1Cl)C(=O)NNC(=O)CCC(=O)O (configuration not stated) | 80 | 60 | 1 | 13* | 81 | 11 | 0 | 98 | 104 | 100 | 101 | 85 | RGS-Gao=80*
CCOC(=O)c1[nH]c2cc(OC)c(OC)cc2c1NC(=O)CCN1CCSCC1 | 17* | 21* | 0 | 9.8* | u | x | -2 | 95 | 90 | 95 | 95 | 85
CCn1nnnc1SCC(=O)NC1Cc2ccccc2C1 | 97 | 98 | 7 | 99 | u | x | x | x | x | x | x | x
CCCC(=O)Nc1nc2c(C)c(Cl)ccc2s1 | 94 | 97 | 6 | 96 | u | x | x | x | x | x | x | x
Cc1cc(NC(=O)CN2C(=O)NC3(CCC(C)CC3)C2=O)no1 (configuration not stated) | 24* | 23* | -1 | -10 | 23* | 10 | i | 99 | 100 | 100 | 104 | 101
Cc1cc(C)c(NC(=O)c2cnn(C)c2)c(C)c1 | -6.8* | 4.6* | -3 | -386 | 2.0* | 10 | 0 | 111 | 118 | 112 | 114 | 101
COc1ccccc1NC(=O)Cn1c(=O)n(-c2ccccc2)c(=O)c2oc3ccccc3c21 | 95 | 89 | 3 | 59 | 100 | 19 | x | x | x | x | x | x
NS(=O)(=O)c1ccc(CCNC(=O)CSc2nc3ccccc3c(=O)n2CCC(=O)N2CCCCC2)cc1 | 103 | 105 | 8 | 106 | 106 | 13 | x | x | x | x | x | x
COc1ccc(N2CCN(C(c3cc4cc(C)ccc4[nH]c3=O)c3nnnn3Cc3ccccc3)CC2)cc1 (configuration not stated) | x | x | x | x | x | 40 | 2 | 99 | 100 | 98 | 100 | 98
O=C(CSc1nnc(-c2cnccn2)n1Cc1ccco1)c1ccc2ccccc2c1 | 29* | 22* | 2 | 19* | 25* | 31 | 1 | 103 | 104 | 105 | 105 | 111
O=[N+]([O-])c1cccc(N/N=C/c2cccc(O)c2O)c1 | 98 | 98 | 9 | 95 | 98 | 11 | x | x | x | x | x | x
CC(C)c1onc(C(=O)NCCc2ccccc2)c1[N+](=O)[O-] | 102 | 100 | 10 | 98 | 94 | 11 | x | x | x | x | x | x
Cc1ccc(-c2nnc(SCC(=O)N3CCCC3)o2)cc1C | 100 | 101 | 31 | 100 | 98 | 25 | x | x | x | x | x | x
Cc1nn(-c2ccc(F)cc2)c2sc(C(=O)OC3CCOC3=O)cc12 (configuration not stated) | x | x | x | x | x | 48 | 0 | 100 | 97 | 99 | 99 | 100
Cc1cc(C)n(CC(=O)n2c3c(c4ccccc42)CCCC3)n1 | x | x | x | x | x | 44 | 2 | 102 | 102 | 103 | 103 | 83
CCOC(=O)c1[nH]c(C)c(C(=O)Nc2ccc(F)cc2)c1C | 98 | 101 | 7 | 105 | 96 | 25 | x | x | x | x | x | x
CCC(C)/C(C)=N/NC(=O)c1ccc(CSc2nc3ccccc3s2)cc1 (configuration not stated) | 100 | 103 | 14 | 109 | 99 | 9 | x | x | x | x | x | x
CSC1=N/C(=C/c2cccnc2)C(=O)N1Cc1ccccc1 | -9.4* | 12* | -2 | -5.1* | u | x | 0 | 97 | 95 | 98 | 100 | 60
Cc1cc(NC(=O)CSc2nnc3c4c(C)c(C)sc4ncn23)no1 | 114 | 100 | 111* | 103 | 188*[activator] | 29 | 0 | 105 | 103 | 104 | 102 | 95 | RGS-Gao=114*
COc1cccc(OC)c1C(=O)NC(=S)Nc1ccc2oc(=O)ccc2c1 | 101 | 103 | 12 | 100 | 102 | 10 | x | x | x | x | x | x
Cc1cc(C(=O)Oc2cccnc2)ccc1[N+](=O)[O-] | 91 | 76 | 1 | 25* | 104 | 8 | -1 | 103 | 107 | 104 | 102 | 100 | RGS-Gao=91*
